Hits are enriched below; roughly 11% of the tested compounds scored in any of these assays.
HCV inhibitor: inhibitors of hepatitis C virus infection | Huh7.5.1 HCVcc-Cre infection, luciferase reporter, 44 h | Potency, µM (highest dose often 41.8 µM), hits mostly inhibitors | 340,000 compounds, 3.4% hits | AID 651820
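Whole-lifecycle infectious HCVcc-Cre system; cells 1,000/well, compound then virus (~0.5 moi) added 4 h after plating, 44 h culture. Luciferase read 15 sec following 15 min substrate incubation, room temp.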
Pf growth 48h: P. falciparum growth inhibition at 48 hours (one generation). AID 504832. 310,000 compounds, 5.9% hits. P. falciparum luciferase growth in erythrocytes, 48 h. Potency, µM (doses to about 28.7 µM), usual class: inhibitors
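Here the parasites carry a stable luciferase gene and grow inside erythrocytes in Albumax-based RPMI medium with compound for one erythrocytic cycle. Activity is scored as loss of luminescent signal.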
Vaccinia Venus: inhibitors of vaccinia virus (Venus reporter); 330,000 compounds, 0.46% hits; Vaccinia virus Venus reporter expression, fluorescence; Potency, µM (doses to about 36.5 µM), hits mostly inhibitors; calls by dose curve; tested in A549 cells; note: nearly all actives have a fitted effect of over 30% in size
NS1 function inh: influenza NS1 inhibition; Potency, µM (top dose mostly 46.1 µM); AID 2326; 270,000 compounds, 0.4% hits; calls by dose curve; note: actives are rising curves; nearly all actives have a fitted effect of over 50% in size
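S. cerevisiae expressing influenza A NS1, grown in glucose, washed, then diluted 1:100 into pH 6.0 -URA galactose medium with 23 nl compound. Growth recovery read as OD600; NS1-free strain serves as control.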
Vaccinia mCherry: inhibitors of vaccinia virus infection (mCherry reporter signal) | Vaccinia virus mCherry reporter infection, fluorescence | Potency, µM (series often up to 36.5 µM), usual class: inhibitors | 310,000 compounds, 0.63% hits; calls by dose curve; tested in A549 cells; note: nearly all actives have a fitted effect of over 35% in size
Pf growth 96h: P. falciparum growth inhibition at 96 hour, primary screen for plastid delayed-death inhibitors | P. falciparum luciferase reporter growth, 96 h | 320,000 compounds, 6.9% hits | Potency, µM (series often up to 28.7 µM), usual class: inhibitors
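Erythrocytes infected with luciferase-expressing P. falciparum were dispensed at 2% hematocrit and 0.05% parasitemia (final), then incubated with compounds 96 hours at 37 C in 5% CO2. Luminescence after detection reagent addition reported growth.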
Hits are given with their value; - = inactive; ? = inconclusive; . = no result shown; [ ] = dose if it differs, or a comment. Unless noted, calls come from the whole dose curve; as a rule, active = well fitted inhibition curve with a large enough effect; inconclusive = small, poorly fitted or top-dose-only effect, or another doubt; inactive = no such curve, though single readings can be large or run the other way.

SMILES	HCV inhibitor	Pf growth 48h	Vaccinia Venus	NS1 function inh	Vaccinia mCherry	Pf growth 96h
Cc1nn(-c2cccc(Cl)c2)c2nc(-c3ccncc3)cc(C(=O)N3CCOCC3)c12	7.94µM	?	-	.	-	6.57µM
CCNC(=S)N(CCc1ccc(S(N)(=O)=O)cc1)C1CC(=O)N(c2ccccc2)C1=O (stereo unspecified)	-	?	-	-	-	10µM
COc1nc(C#N)nc(N2CCCC2)n1	.	.	-	.	-	.
CCN(CC)S(=O)(=O)c1ccc(N2CCCC2)c(NC(=O)Cc2cc(OC)c(OC)c(OC)c2)c1	?	7.38µM	-	-	-	?
CC1(C)Oc2ccc(C(=O)NC3CCCC3)cc2N(CC(=O)N2CCOCC2)C1=O	-	-	.	-	.	.
CN(C)C1=NC[C@H](Cc2ccccc2)N1CCCC1CCCC1	?	9.28µM	-	.	-	?
Cc1cc2nc(C3CCN(Cc4nnnn4Cc4ccccc4)CC3)[nH]c2cc1C	?	?	?	-	-	5.2µM
COc1cc([N+](=O)[O-])ccc1NC(=O)CC1SC(=Nc2ccc(F)cc2)N(CCC2=CCCCC2)C1=O (stereo unspecified)	?	?	-	?	-	1.85µM
O=C(Cn1ccc2cc(S(=O)(=O)N3CCCC3)ccc21)NCc1ccco1	-	-	.	-	.	?
N#CCC(=O)Nc1ccc(C(=O)OCC(=O)N=c2sccn2Cc2ccccc2Cl)cc1	?	12µM	-	.	-	?
COC(=O)c1c(-c2cc(OC)cc(OC)c2)sc2ccc(OC)cc12	12.6µM	.	-	.	-	.
COC(=O)CNC(c1ccccc1)c1cc(Br)ccc1NS(=O)(=O)c1ccccc1 (stereo unspecified)	-	14.7µM	-	-	-	-
COc1ccc(CNC(=O)C2CCCN(c3nn4c(=O)cc(C)nc4s3)C2)cc1 (stereo unspecified)	-	-	.	-	.	9.3µM
Cc1ccc(OC(F)F)c(NC(=O)Nc2cccc(C(F)(F)F)c2)c1	10µM	?	.	-	.	.
COCCn1c(C2CCCCC2)nc2sc3ccccc3c(=O)c2c1=O	-	1.47µM	.	-	.	-
CCOc1ccccc1NC(=O)NNC(=O)c1ccc2ccccc2c1	-	-	-	-	-	-
Cc1cccc2c(C(=O)Nc3ccc(Br)cc3)cc(-c3ccccn3)nc12	-	-	-	-	-	?
COc1ccc(CCn2c(SCC(=O)Nc3cc(C)on3)nc3ccccc3c2=O)cc1OC	-	-	-	-	-	-
COCCOC(=O)c1c(C)oc2ccc(OC(=O)COc3c(F)c(F)c(F)c(F)c3F)cc12	-	-	.	-	.	.
CN(C)S(=O)(=O)N1CCN(c2ccc([N+](=O)[O-])c(N3CCOCC3)c2)CC1	-	-	-	-	-	?
CCCCn1c(N)c(N(CCOC)C(=O)c2ccc(OCc3c(C)noc3C)cc2)c(=O)[nH]c1=O	-	-	.	.	.	-
Cc1cccc(Oc2nc(-c3ccccc3)cc(C)c2S(C)(=O)=O)c1C	10µM	?	?	-	.	.
CCSc1nc(-c2cccs2)nc2ccccc12	4µM	-	-	.	-	-
CCOc1ccc(-c2[nH]ncc2Oc2cccc(OC)c2)c(O)c1	?	?	?	-	?	?
Cc1nn(CC(=O)NCc2cccc(Br)c2)c(=O)c2c1sc1ccccc12	.	.	-	.	-	.
SMILES	HCV inhibitor	Pf growth 48h	Vaccinia Venus	NS1 function inh	Vaccinia mCherry	Pf growth 96h
Cn1nc(C(F)(F)F)c2cc(C(=O)Nc3ccc(C(F)(F)F)cc3)sc21	?	6.6µM	-	-	-	?
CN(N=Cc1ccccc1)C(=S)Nc1ccccc1	.	.	-	.	-	.
COC(=O)c1ccccc1OCCOCCOc1cccc2cccnc12	-	-	-	-	-	-
CCCOc1ccccc1NC(=O)Nc1ccccc1Cl	?	-[5.75 µM]	-	.	-	8.3µM
C#Cc1ccc([C@@H]2C=C(C(=O)NCc3nc4ccccc4[nH]3)O[C@H](OCC)[C@H]2CCCO)cc1	-	?	-	-	-	?
COc1cc2nc(CN3CCN(S(=O)(=O)c4c(F)cccc4F)CC3)[nH]c(=O)c2cc1OC	-	10.4µM	.	.	.	?
